According to PMC4336329 (PLoS ONE, 2015):
Out of some 310,000 compounds screened, about 14,000 (4.5%) showed an effect of 50% or more. Effects have a minus sign here. The sample as a whole holds a higher share of strong results than the screen did.

target: human ether-à-go-go-related gene (hERG) potassium channel (human, UniProt Q12809); assay: primary screen, population patch clamp on CHO cells stably expressing hERG; higher = less effect of the substance
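Further: peak tail current of the secondary pulse compared with the same well before compound.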

Sequence of human ether-à-go-go-related gene (hERG) potassium channel (Q12809 whole entry, looked up): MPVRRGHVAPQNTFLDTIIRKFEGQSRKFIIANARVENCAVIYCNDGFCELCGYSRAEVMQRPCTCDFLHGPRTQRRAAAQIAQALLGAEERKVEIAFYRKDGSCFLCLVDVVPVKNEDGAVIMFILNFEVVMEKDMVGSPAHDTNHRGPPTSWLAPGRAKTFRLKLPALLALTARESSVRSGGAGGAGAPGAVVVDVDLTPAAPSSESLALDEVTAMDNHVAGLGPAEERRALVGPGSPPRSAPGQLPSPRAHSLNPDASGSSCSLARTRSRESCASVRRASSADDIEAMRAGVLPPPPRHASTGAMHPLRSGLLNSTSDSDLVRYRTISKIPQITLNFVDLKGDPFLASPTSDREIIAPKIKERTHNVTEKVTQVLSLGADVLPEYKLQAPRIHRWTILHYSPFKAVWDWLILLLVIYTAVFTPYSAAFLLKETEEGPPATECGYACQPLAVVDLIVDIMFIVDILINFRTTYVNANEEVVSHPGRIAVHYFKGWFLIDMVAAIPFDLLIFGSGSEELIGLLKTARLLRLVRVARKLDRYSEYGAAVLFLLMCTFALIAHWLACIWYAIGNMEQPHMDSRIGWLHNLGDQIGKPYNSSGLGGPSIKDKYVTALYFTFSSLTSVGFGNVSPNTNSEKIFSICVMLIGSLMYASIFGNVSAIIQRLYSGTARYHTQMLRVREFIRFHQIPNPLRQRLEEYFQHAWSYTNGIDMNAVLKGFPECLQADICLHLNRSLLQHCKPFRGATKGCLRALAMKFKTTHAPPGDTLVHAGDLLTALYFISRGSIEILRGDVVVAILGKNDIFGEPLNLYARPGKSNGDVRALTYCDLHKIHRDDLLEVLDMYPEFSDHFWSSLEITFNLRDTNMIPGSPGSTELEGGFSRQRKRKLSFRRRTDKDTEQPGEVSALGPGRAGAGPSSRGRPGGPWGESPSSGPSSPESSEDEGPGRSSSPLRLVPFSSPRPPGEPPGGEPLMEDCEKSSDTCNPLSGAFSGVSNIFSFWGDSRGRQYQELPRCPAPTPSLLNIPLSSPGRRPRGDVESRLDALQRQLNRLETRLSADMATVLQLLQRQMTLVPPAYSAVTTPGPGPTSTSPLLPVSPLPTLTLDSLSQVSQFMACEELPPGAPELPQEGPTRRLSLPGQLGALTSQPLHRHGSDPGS

| Compound | hERG current change (%, negative = inhibition) at 10uM [%] |
| --- | --- |
| O=C(NC1CC1)c1ccc(-c2nc3ccccc3s2)s1 | 10.7 |
| COC(=O)c1c(NC(=O)CS(=O)(=O)c2ccccc2)sc(C)c1C | -21.6 |
| CCOC(=O)C1C2C=CC3(CN(Cc4cccs4)C(=O)C13)O2 (stereo not shown) | 1.73 |
| Cc1ccc(C(=O)NC2CC3CCCC(C2)N3Cc2ccccc2)cc1 (stereo not shown) | -40.4 |
| COc1ccc(OCC(=O)Nc2ccc3c(c2)nc(CN2CCCC2)n3C)cc1 | -26.9 |
| Cc1ccccc1-n1ncc2c1CC(C)(C)CC2NC(=O)CCN1Cc2ccccc2C1=O (stereo not shown) | -3.54 |
| O=C(CSCC(=O)N1CCCc2ccccc21)Nc1nc(-c2ccccc2)cs1 | 12.4 |
| Cc1ccc(N(CC(O)CN2CCCCC2)S(=O)(=O)c2ccccc2[N+](=O)[O-])cc1 (stereo not shown) | -70.9 |
| COCCn1c(SCC(=O)Nc2cccc(S(N)(=O)=O)c2)nc2cc(Cl)ccc2c1=O | -38.8 |
| COc1cccc(OCc2cc(C(=O)N3CCN(C(=O)c4ccco4)CC3)no2)c1 | -51.7 |
| CCc1ccccc1N1C(=O)C2CC=CCC2C1=O (stereo not shown) | -6.41 |
| Cn1nc(C(=O)Nc2cccc(C(=O)NC3CC3)c2)c2ccccc2c1=O | -35.3 |
| CC(=O)c1cccc(NS(=O)(=O)c2cc(OCC(N)=O)c(C)cc2Cl)c1 | 6.92 |
| CCOP(=O)(O)c1cccc(OCCOCCOc2cccc(P(=O)(O)OCC)c2)c1 | 4.45 |
| COc1cccc(CNS(=O)(=O)c2cc3c(cc2C)NC(=O)CO3)c1 | -25.4 |
| COc1ccc(-c2nc(CN3CCN(c4ncccn4)CC3)c(C)o2)cc1C | -21.1 |
| CN(C)c1ccc(/C=C/C=N/Nc2nc(N3CCOCC3)nc(N3CCOCC3)n2)cc1 | 0.992 |
| Cc1ccc(N2C(=O)C3C4CC(=O)C(c5ccccc54)C3C2=O)cc1C (stereo not shown) | -12.3 |
| O=C1N/C(=N/c2ccccn2)SC1Cc1ccccc1 (stereo not shown) | -13.7 |
| CCc1nn(CCCC(=O)NCc2ccc(OC(C)C)cc2)c(=O)c2cc3occc3n12 | -54.4 |
| Cc1ccc(C(C(=O)NCc2ccco2)N(C(=O)CNC(=O)c2cccs2)c2ccc(C)cc2C)cc1 (stereo not shown) | -10.3 |
| O=c1[nH]c(=S)n(CCC2=CCCCC2)c(O)c1/C=N/Nc1ccccc1 | -7.83 |
| CCN1CCN(c2ccc(S(=O)(=O)N3CCCCC3)cc2NC(=O)/C=C/c2ccc(OC(F)F)cc2)CC1 | -50.2 |

| Compound | hERG current change (%, negative = inhibition) at 10uM [%] |
| --- | --- |
| CCCN1CCC(N(C)CCc2ccc(OC)c(OC)c2)CC1 | -11.4 |
| CC(C)(C)OC(=O)N1CCC(NC(=O)c2nc[nH]c2C(=O)NC2CCN(C(=O)OC(C)(C)C)CC2)CC1 | -31.5 |
| O=C(NCc1cccc(Cl)c1)C1CCC(=O)N(CCN2CCOCC2)C1 (stereo not shown) | 20.5 |
| Cc1cccc(-c2nnc(SCC#N)n2-c2cccc(Cl)c2)c1 | -62.5 |
| COc1ccc(-c2cc(C(F)(F)F)nc(SCC(=O)NCCCN3CCOCC3)n2)cc1 | -14 |
| C/C(=N\Nc1ccccn1)c1ccc(C#N)cc1 | -19.3 |
| CN(c1ccc(O)cc1)S(=O)(=O)c1ccc2ccccc2c1 | -12.8 |
| C/C(=N/NC(=O)CN1CCN(Cc2ccccc2Cl)CC1)c1cccnc1 | -10.4 |
| COc1ccc(C)cc1NC(=O)C(=O)N/N=C(\C)CC(=O)Nc1cccnc1 | 2.77 |
| COc1cc2c(cc1OC)CN(c1nc(CN3CCCC3)nc3sc(C)c(C)c13)CC2 | -75.6 |
| COc1ccc(CCN(C)CC(=O)Nc2ccc(F)c(Cl)c2)cc1OC | -35.3 |
| CCN(CC(=O)Nc1cc(Cl)ccc1C)C(=O)c1cc([N+](=O)[O-])ccc1N1CCOCC1 | -18.5 |
| Cn1cc(Br)c(C(=O)NC2CCCCCC2)n1 | 2.74 |
| CC(=O)c1cc(CN2C(=O)CCC2=O)cs1 | 5.27 |
| O=C(NC(=S)Nc1ccc(Br)cn1)c1cncc(Br)c1 | 11.3 |
| COc1ccc(CN2CCN(C(=O)CCC(=O)Nc3nnc(CC(C)C)s3)CC2)cc1F | -17.9 |
| c1ccc(N2CCN(c3nc4ccccc4[nH]3)CC2)nc1 | -64.4 |
| O=C(CC(c1ccccc1)c1ccccc1)NCC(O)c1ccc([N+](=O)[O-])cc1 (stereo not shown) | -58.1 |
| CC1CCCN(C(=O)C2CCCN(S(=O)(=O)c3cccc4nsnc34)C2)C1 (stereo not shown) | 2.02 |
| Cc1cc(C)n(C(=O)c2cccc(S(=O)(=O)N3CCCC3)c2)n1 | 6.46 |
| CCCc1c(O)nc(SCC(=O)NCc2ccco2)[nH]c1=O | 27 |
| CC(=O)N(Cc1nc2sc(C)c(C)c2c(=O)[nH]1)C1CCCC1 | 21.8 |
| O=C(c1ccccc1)C1CCN(CC(=O)N2CCN(c3ccccc3)CC2)CC1 | -14.9 |
